How the values were obtained:
Format in all cases: functional
[1] = biological target: Solute carrier family 2, facilitated glucose transporter member 1 (Homo sapiens) (UniProt P11166); test: ST_JUDE_LEISH: Cytotoxicity at 2uM final concentration against transgenic Leishmania Mexicana promastigotes LmGLUT1 that are glucose transport deficient and complemented with the human glucose transporter GLUT1. Activity is measured by DNA content using SYBR green in vitro
[2] = biological target: Hexose transporter 1 (Plasmodium falciparum) (UniProt O97467); test: ST_JUDE_LEISH: Cytotoxicity at 2uM final concentration against transgenic Leishmania Mexicana promastigotes LmPfHT that are glucose transport deficient and complemented with the Plasmodium falciparum hexose transporter. Activity is measured by DNA content using SYBR green in vitro
[3] = biological target: Glucose transporter (Leishmania mexicana) (UniProt O61059); test: ST_JUDE_LEISH: Cytotoxicity at 2uM final concentration against transgenic Leishmania Mexicana promastigotes LmGT2 that are glucose transport deficient and complemented with the L. Mexicana glucose transporter 2. Activity is measured by DNA content using SYBR green in vitro

Chain of Solute carrier family 2, facilitated glucose transporter member 1 (Homo sapiens) (P11166 whole entry): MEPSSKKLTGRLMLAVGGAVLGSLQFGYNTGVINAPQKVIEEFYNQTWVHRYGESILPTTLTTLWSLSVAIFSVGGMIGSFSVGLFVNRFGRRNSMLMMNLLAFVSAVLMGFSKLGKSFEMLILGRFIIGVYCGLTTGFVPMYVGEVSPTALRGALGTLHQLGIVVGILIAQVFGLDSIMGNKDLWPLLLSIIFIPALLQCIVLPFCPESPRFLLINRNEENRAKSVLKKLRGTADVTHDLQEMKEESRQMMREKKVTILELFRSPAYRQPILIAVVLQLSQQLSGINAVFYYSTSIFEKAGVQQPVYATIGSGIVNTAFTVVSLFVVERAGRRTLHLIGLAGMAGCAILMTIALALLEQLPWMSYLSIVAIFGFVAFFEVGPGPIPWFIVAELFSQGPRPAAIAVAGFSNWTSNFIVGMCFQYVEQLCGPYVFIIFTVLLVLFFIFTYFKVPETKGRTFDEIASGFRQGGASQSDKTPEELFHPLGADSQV

| SMILES | inhibition [1] [%] | inhibition [2] [%] | inhibition [3] [%] |
| --- | --- | --- | --- |
| CN1CCCN(Cc2ccc(-c3cccc(NC(=O)c4cccc(F)c4)c3)cc2)CC1 | 12.9 | 9.38 | 7.57 |
| O=C(NC1CCN(Cc2ccccc2O)C1)c1cccc(C(F)(F)F)c1 (centres undefined) | 0.25 | 0.49 | -9.49 |
| Cc1ccc(NC(=O)c2ccc(N3CCN(c4ccncc4)CC3)cn2)cc1F | 109 | 95.4 | 102 |
| Cc1cc(NC(=O)c2ccco2)ccc1OC1CCN(Cc2ccc(C#N)cc2)CC1 | 1.63 | 1.09 | 1.11 |
| O=C(C=Cc1ccc(Cl)c(Cl)c1)NCCCCCN1CCC(CCCNS(=O)(=O)c2cccc(C(F)(F)F)c2)CC1 | 0.51 | -1.72 | 2.46 |
| COc1ccc2nccc([C@@H](O)CN3CCC(NCc4nc5cc(F)c(F)cc5[nH]4)CC3)c2c1 | 0.88 | 2.26 | -0.99 |
| OC(CNCCCc1ccccc1)c1cc(OCc2ccccc2)cc(OCc2ccccc2)c1 (centres undefined) | 6.81 | 2.05 | 1.79 |
| C=CCn1c(SCc2c(C)noc2C)nc2scc(-c3cccs3)c2c1=O | 0.98 | 0.21 | -5.13 |
| Cc1ccc(NC(=O)NC2CCN(CCCCCNC(=O)/C=C/c3ccc(Cl)c(Cl)c3)CC2)cc1 | 0.42 | 1.16 | -5.98 |
| O=C(/C=C/c1ccc(CNCCN2CCOCC2)cc1)NCCc1ccccc1 | 0.21 | -1 | 0.2 |
| CCCCCCn1c2c(c(=N)c3c1CCC3)CCCC2 | 78.2 | 77.5 | 66.2 |
| Cc1nn(C2CCS(=O)(=O)C2)c(C)c1C1Nc2ccccc2C(=O)N1Cc1ccc2c(c1)OCO2 (centres undefined) | -0.66 | -0.19 | -1.17 |
| CN(/N=C/C=C/c1ccc(Cl)cc1)c1nc(NCCc2ccc(O)cc2)nc(N2CCNCC2)n1 | -0.76 | 0.71 | -0.16 |
| Nc1cc2c(C3CCN(CC4CCN(C(=O)/C=C/c5ccc(Cl)c(Cl)c5)CC4)CC3)c[nH]c2cn1 | 1.83 | 0.67 | -0.09 |
| CN1CCc2ccc(NC(=O)Nc3ccc(Cl)c(Cl)c3)cc2C1 | 4.69 | 3.67 | 3.54 |
| COc1ccc2nccc([C@@H](O)CN3CCC(NC(=O)c4cc5cccnc5[nH]4)CC3)c2c1 | 5.47 | 3.5 | -0.32 |
| COc1cccc(C2CCN(CCCCNC(=O)c3ccc(NC(=O)c4ccc(Cl)cc4)cc3)CC2)c1 | 2.77 | 2.82 | 3.37 |
| Cc1cc(N2CCNCC2)c2cc(NC(=O)Nc3ccc(Cl)c(Cl)c3)ccc2n1 | 3.19 | 3.7 | 3.64 |
| CN(C)Cc1ccc(-c2cc3c(-c4ccc(CN(C)C)cc4)ccnc3[nH]2)cc1 | 5.17 | 12.8 | 2.4 |
| COc1cc(C=CC(=O)N2CCC3(CC2)CC(=O)c2ccccc2O3)cc(OC)c1OC | 1.6 | 2.09 | -0.58 |
| CC(C)N1CCN(C(CN2CCN(CCCOc3ccc4ccccc4c3)CC2)c2ccc(F)cc2)CC1 (centres undefined) | 1.8 | 1.79 | -0.76 |
| CC(C)(CNC(=O)[C@H]1CCCN1)c1nc(-c2ccc(Cl)c(O)c2)c(-c2ccncc2)[nH]1 | 8.17 | 8.03 | 8.28 |
| CC(=O)Nc1ccc(CN2CCC(CNC(=O)c3cc(-c4cccc(Cl)c4)cs3)C2)cc1 (centres undefined) | -1.53 | 0.33 | 3.3 |
| O=C(/C=C/c1ccc(Cl)c(Cl)c1)NCCCCCN1CCC(NC(=O)Nc2ccccc2F)CC1 | 0.1 | 4.13 | -0.91 |
| COc1ccc(NC(=O)CCNc2cc(C)nc(NCCc3ccc(F)cc3)n2)cc1 | -0.52 | 0.39 | -0.01 |

| SMILES | inhibition [1] [%] | inhibition [2] [%] | inhibition [3] [%] |
| --- | --- | --- | --- |
| N#CN1CC[C@@H](NS(=O)(=O)Cc2ccc(Cl)c(Cl)c2)C1 | 5.72 | 4.08 | 4.15 |
| CC(=O)Nc1ccc(OCCCCN(Cc2ccccc2OC(F)(F)F)c2ccc(C(F)(F)F)c(C#N)c2)c(Cl)c1 | 1.46 | 4.12 | 7.95 |
| Cc1ccc(Oc2cnn(C)c(=O)c2Nc2cccc(C(=O)NCCc3ccccn3)c2)c(C)c1 | 4.16 | 4.25 | 3.26 |
| O=C(c1ccc([N+](=O)[O-])o1)N1CCN(c2nc3c(F)cc(F)cc3s2)CC1 | 21 | 6.03 | 7.31 |
| CC(Oc1ccc(Cl)cc1)C(=O)N(C)C1CCN(CCCCCNC(=O)/C=C/c2ccc(Cl)c(Cl)c2)CC1 (centres undefined) | 1.06 | 3.1 | 1.95 |
| CC(C)c1ccc(C(NC(=O)C2CCCCC2)c2ccc3cccnc3c2O)cc1 (centres undefined) | -0.43 | -0.57 | -1 |
| Cc1ccc(-c2nc(N3CCN(C(=O)c4ccco4)CC3)c3ccccc3n2)cc1 | 2.55 | 0.57 | 0.1 |
| CCN(CCNC(=O)Nc1cc(C(F)(F)F)cc(C(F)(F)F)c1)c1cccc(C)c1 | 5.44 | 4.69 | 5.45 |
| CCCCCCN1CCC(NCc2cccc(C(F)(F)F)c2)CC1 | 9.06 | 12.2 | 6.27 |
| CCCC1N=C(N)N=C(N)N1c1ccc(Cl)cc1 (centres undefined) | 2 | 2.02 | 2.31 |
| NC(=O)c1cccc(C(=O)Nc2cccc(-c3csc(-c4nc5ccccc5[nH]4)c3)c2)c1 | 2.68 | 2.2 | 2.09 |
| Cc1ccc2c(c1)C1(CC(=O)N(CCc3scnc3C)C1=O)C(=O)N2Cc1ccccc1 (centres undefined) | 2.62 | 3.66 | 3.42 |
| CC1CCCN(S(=O)(=O)c2cc(Br)cc3c2N(C(=O)C2CC2)CC3)C1 (centres undefined) | 2.64 | 2.33 | 1.02 |
| CCOc1cc(C(=O)NCc2cccc(C(F)(F)F)c2)ccc1-c1nc2cc(Cl)ccc2[nH]1 | 2.15 | 2.24 | 1.82 |
| CCCCCCCN1CC[C@@H](CCCc2ccnc3ccc(OC)cc23)[C@@H](CNC)C1 | 0.83 | -1.11 | -0.87 |
| CN1CCN(CCCN(Cc2cccc(-c3ccc(CNCCc4ccccc4)cc3)c2)C(=O)c2cccs2)CC1 | 4.14 | 4.22 | 3.91 |
| O=c1cc(NCC2(CNCc3cn(Cc4ccccc4)c4ccccc34)CCCCC2)[nH]c2ccccc12 | 4.81 | 5.38 | 5.44 |
| Oc1ccc(CCNCCCCCCNCCc2ccc(Cl)cc2)c(Cl)c1O | -2.47 | -4.06 | -1.17 |
| Cc1ccc(Nc2nnc(SCC(=O)Nc3ccc(CN4CCCC4)cc3)s2)cc1 | 0.83 | -0.59 | 0.85 |
| O=C(CSc1nccn1C1CCCC1)Nc1cc(C(F)(F)F)ccc1Cl | 1.51 | 2.58 | 2 |
| Cc1nc(NC(=N)N)nc2ccc(C(C)(C)C)cc12 | 0.73 | 0.81 | 1.22 |
| Oc1cccc(Nc2nc(NCC3CCCO3)c3ccccc3n2)c1 (centres undefined) | 27 | 24.8 | 9.1 |
| O=C(/C=C/c1ccc(Cl)c(Cl)c1)NCCCCCN1CCC(c2cn[nH]c2-c2ccccc2)CC1 | 4.33 | 3.45 | 1.87 |
| O=C(NC1CCN(Cc2ccccc2O)C1)c1ccc(Cl)c(Cl)c1 (centres undefined) | 0.72 | 0.7 | -5.99 |
| C=CC[C@H](NC(=O)c1ccc(NS(=O)(=O)c2ccc3nc(N)[nH]c(=O)c3c2)cc1)C(=O)OCCCC | 0.58 | 0.62 | 1.67 |

| SMILES | inhibition [1] [%] | inhibition [2] [%] | inhibition [3] [%] |
| --- | --- | --- | --- |
| O=S(=O)(NCCN1CCCC1)c1ccc(-c2cccc(CNCc3ccccc3)c2)s1 | -2.31 | -2.12 | -2.89 |
| O=S(=O)(NCCN1CCCC1)c1ccc(-c2cccc(CNC3Cc4ccccc4C3)c2)cc1 | 2.76 | 8.98 | 6.15 |
| Cc1cc(F)ccc1-c1nc(N(C)CCN(C)C(=O)N(C)c2ccccc2)nc2c1ccc(=O)n2-c1c(F)cccc1F | 2.99 | 3.18 | 9.88 |
| Oc1c(C=Nn2cnnc2)sc2ccccc12 | -0.72 | 5.61 | 11.2 |
| Cc1cc(C(=O)OCC(=O)Nc2c(C)n(C)n(-c3ccccc3)c2=O)c(C)n1-c1ccc(F)cc1 | -2.25 | -1.81 | -0.97 |
| Fc1ccc2[nH]c(-c3ccc(-c4ccc(CN5CCN(CCN6CCOCC6)CC5)cc4)cc3)nc2c1 | 5.88 | 4.38 | 1.45 |
| N#CCOc1c(C2CCN(CCCCNC(=O)c3ccc(-c4ccc(C(F)(F)F)cc4)cc3)CC2)ccc2c1CCCC2 | 4.16 | 3.28 | 3.28 |
| COc1ccc(-c2c3c(=O)n(C)c(=O)n(C)c3c3nnc4ccccc4n23)cc1 | 0.81 | 1.06 | 1.3 |
| CCCCCCN(C(=O)OCc1ccccc1)C1CCN(C(=O)OC(C)(C)C)CC1C(=O)OCC (centres undefined) | 7.92 | 6.27 | 7.27 |
| Cc1ccccc1N1CCN(c2ccc(C(=O)NC(C)C)cn2)CC1 | 0.52 | -0.59 | -1.79 |
| O=C(Nc1ccc(F)cc1)NC1CCN(CCCCCNC(=O)C2CC2c2ccc(Cl)c(Cl)c2)CC1 (centres undefined) | 1.84 | 1.54 | 2.31 |
| COc1ccc(N2CCN(CCCCNC(=O)c3ccc(NC(=O)c4ccc(Cl)c(Cl)c4)cc3)CC2)c(OC)c1 | 2.23 | 1.72 | 1.65 |
| CN1CCN(c2ccc(CNc3ccc4ncc(-c5ccc(OC(F)(F)F)cc5)n4n3)cc2)CC1 | -2.29 | -1.23 | -1.25 |
| CC(C)CNCc1cccc(-c2ccc(CN(CCCN3CCN(C)CC3)C(=O)CCC3CCCC3)cc2)c1 | 38.9 | 56.9 | 9.11 |
| CN1CCN(CCCN(Cc2ccc(-c3ccc(CNCCc4ccccc4)cc3)cc2)C(=O)c2cccs2)CC1 | 2.36 | 1.19 | 3.32 |
| CN(C)Cc1ccc(-c2ccc3ccnc(N)c3c2)cc1 | 3.2 | 4.43 | 1.95 |
| Nc1ncc(Cc2ccc3c(ccc4ccccc43)c2)c(N)n1 | 14.2 | 12.7 | 11.9 |
| CC1(C)NC(N)=NC(=N)N1OCCc1cccc2ccccc12 | 2.21 | 10.7 | 4.71 |
| CNCc1ccc(CN(C)c2nc(N)c3cc(OC)c(OC)cc3n2)cc1 | 4.8 | 5.4 | 6.34 |
| N=c1cc(C=Cc2ccc(O)cc2)[nH]c2ccccc12 | 2.26 | 4.1 | 3.12 |
| CC(C)(C)c1ccc(CN2CCC(CNC(=O)c3cc(-c4cccc(Cl)c4)cs3)C2)cc1 (centres undefined) | 16.7 | 3.66 | 1.5 |
| O=C(c1ccc(O)c(-c2cc(Cl)cc(Cl)c2)c1)N(CCO)CCO | 2.23 | 1.98 | 3.14 |
| Cc1cccc2nc(-c3ccc(-c4ccc(CNCc5ccc(S(C)(=O)=O)cc5)cc4)cc3)[nH]c12 | 12 | 10.9 | 7.88 |

— ChEMBL document CHEMBL3433997, “St. Jude Leishmania screening dataset” (2016)
